# A selection: hits, their analogues and other compounds. The true share with any hit is near 6.8%.
# Spn DPM-DC inh – S. pneumoniae DPM-DC inhibition | calls only at 10 µM | purified DPM-DC, PK/LDH coupled NADH fluorescence | AID 556 | 65,000 compounds, 0.49% hits;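 active = the 320 compounds with the highest percent inhibition in the single-dose primary screen, excluding strongly autofluorescent ones, cut at about 32% in these data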;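 note: kinetic rate of NADH fluorescence loss reporting ADP formed by the decarboxylase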
# Spn MK inh – blocks S. pneumoniae mevalonate kinase; inhibition, % at 10 µM; 65,000 compounds, 0.48% hits; purified MK, PK/LDH-coupled NADH absorbance 340 nm; AID 555;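 active = ranked among the strongest by inhibition in the single 10 µM screen, a fixed top-ranked set picked for dose follow-up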
# NADH coupling – inhibition of NAD/NADH coupling enzymes, library profiling; coupled PK/LDH NADH assays, four targets; IC50, µM (doses to about 10 µM), for the others: at the highest dose inhibition; 65,000 compounds, 0.02% hits;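 active = single-dose screening hits from any of four coupled enzyme assays that gave an IC50 when retested across doses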;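 note: the DPM-DC format reads NADH fluorescence rather than 340 nm absorbance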
# Autofluor 339 – intrinsic fluorescence of library compounds, ex339/em460 – biochemical, MLSMR library, data from DPM-DC assay, artefact control, profiling panel; fluorescence fold increase at 10 µM; AID 709; 65,000 compounds, 5.5% hits; compound autofluorescence, ex339/em460 nm, NADH buffer; active compounds read high; 1 = no-compound wells, NADH background;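 active = at 10 µM, mean starting fluorescence two-fold or more over control wells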;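 note: signal is the first read of a kinetic run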
# Abs 340nm – compound absorbs light at 340 nm | 65,000 tested, under 10 active | fold change at 10 µM | compound absorbance at 340 nm, fold over control | AID 708;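 active = at 10 µM dose, initial 340 nm absorbance at least 2 fold that of control wells; inactive = change under 2 fold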;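 note: initial absorbance extrapolated from kinetic A340 decline of NADH oxidation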
# PMK inhibit – inhibitors of Streptococcus pneumoniae phosphomevalonate kinase. inhibition, % at 10 µM. AID 539. 65,000 compounds, 0.49% hits. purified PMK, PK/LDH-coupled NADH absorbance 340 nm;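 active = top-ranked compounds by inhibition in the single 10 µM screen, taking a fixed number of the strongest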;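 note: 0% = full reaction with DMSO carrier and 100% = background rate without enzyme reaction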
# Active calls of the source: *; i = inactive; . = no result given; + = active, no number; [ ] = dose if it differs, or a comment.
SMILES,Spn DPM-DC inh,Spn MK inh,NADH coupling,Autofluor 339,Abs 340nm,PMK inhibit
Cc1cc(C)nc(Sc2c(C)n[nH]c2C)n1,i,0.0,2.0%,1.11,1.01,6.0
COc1ccc(OC)c(-n2c(SCC(=O)Nc3cc(C)on3)nnc2-c2c[nH]c3ccccc23)c1,i,8.0,3.0%,1.12,0.99,0.0
O=C(NC1CCCCC1)N(CCN1CCOCC1)Cc1cc2cc3c(cc2[nH]c1=O)OCCO3,.,9.0,10.0%,4.38*,1.11,10.0
O=C(/C=N/O)NCCCn1ccnc1,i,2.0,2.0%,1.11,0.98,5.0
CC1(C(=O)N(CC(=O)NC2CCCC2)Cc2ccco2)CC(=O)N=C2C=CC=CN21 (centres undefined),.,6.0,7.0%,4.85*,1.02,8.0
CCOc1cc2[nH]c(=O)n(Cc3cccc(OC)c3)c(=O)c2cc1OCC,i,7.0,4.0%,2.02*,1.03,5.0
O=C(c1cc2ccccc2oc1=O)N1CCN(c2ccc(N3CCOCC3)nn2)CC1,i,1.0,1.0%,1.07,1.01,0.0
CCOC(=O)CSc1n[nH]c(-c2cccnc2)n1,i,0.0,9.0%,1.02,1.01,25.0*
Cc1cccn2c(=O)c3cc(C#N)c(=N)n(Cc4ccncc4)c3nc12,i,7.0,5.0%,1.13,1,7.0
O=C1CCCc2c1nc(-c1ccco1)n2O,.,3.0,5.0%,3.9*,1.19,6.0
CCn1c(SCC(=O)Nc2cc(C)on2)nnc1-c1ccncc1,i,0.0,0.0%,1.2,1.02,0.0
O=C(N=C1SCC(=O)N1c1ccccc1Cl)c1ccco1,i,0.0,0.0%,1.1,1.07,0.0
CS(=O)(=O)N1CCCC(C(=O)NCCc2ccc(Cl)cc2)C1 (centres undefined),i,0.0,14.0%,0.86,0.96,26.0*
CC(C)n1c(=NC(=O)c2ccco2)c(C#N)cc2c(=O)n3ccccc3cc21,.,2.0,2.0%,2.93*,1.01,9.0
Cc1cc(=O)oc2cc(OCC(=O)NCCCN3CCOCC3)ccc12,i,7.0,8.0%,1.84,1.08,5.0
N#Cc1nc(-c2cccs2)oc1NCc1ccco1,.,4.0,2.0%,2.25*,1.06,0.0
CCOc1ccc(NC(=O)c2oc3ccccc3c2NC(=O)C2CC2)cc1,i,0.0,5.0%,2.6*,1.11,15.0
Cc1ccc(N(C(C)C(=O)N2CCCCC2)S(C)(=O)=O)cc1C (centres undefined),i,0.0,0.0%,1.13,1,1.0
O=c1c2cc3c(cc2[nH]c(=S)n1CCN1CCOCC1)OCO3,i,3.0,5.0%,1.05,1.09,12.0
Cc1cccc(S(=O)(=O)c2c(N)n(/N=C/c3ccco3)c3nc4ccccc4nc23)c1,i,17.0,10.0%,3.15*,1.05,13.0
O=C(Nc1ccc(N2CCN(Cc3ccccc3Cl)CC2)cc1)c1cccnc1,i,6.0,3.0%,1.04,1,4.0
CC1=C(C(=O)Nc2ccccc2)C(c2ccc(C)o2)N2C(=O)CSC2=N1 (centres undefined),i,6.0,4.0%,1.06,1.08,7.0
O=C(CSc1nnc(-c2ccccc2)o1)Nc1ccccc1F,i,5.0,3.0%,1.05,1.04,4.0
[O-][n+]1onc2c1C(N1CCOCC1)CCC2N1CCOCC1 (centres undefined),i,10.0,5.0%,1.04,0.99,5.0
COc1ccccc1C(=O)NCCc1nc2ccccc2n1C,i,+,9.0%,1.01,1.01,0.0
SMILES,Spn DPM-DC inh,Spn MK inh,NADH coupling,Autofluor 339,Abs 340nm,PMK inhibit
CC(c1ccccc1)N1CC(C(=O)N2CCN(c3ccccc3)CC2)CC1=O (centres undefined),i,6.0,4.0%,0.91,1.02,0.0
COc1cc2[nH]c(=O)n(CCCC(=O)N3CC=C(c4ccccc4)CC3)c(=O)c2cc1OC,i,17.0,7.0%,1.54,1.09,0.0
COc1cc(CN2CCN(c3cccc(C)c3C)CC2)cc(OC)c1O,i,51.0*,17.0%,1.13,1.08,0.0
COc1ccc(CC(=O)Nc2ccc(N3CCN(c4ccc(OC)cc4)CC3)c(C#N)c2)cc1,i,6.0,12.0%,2.16*,0.99,12.0
c1ccc(Cn2ncc3c2ncn2nc(-c4ccncc4)nc32)cc1,i,5.0,4.0%,1.02,1.05,4.0
N#Cc1nc(-c2ccco2)oc1N1CCN(Cc2ccccc2)CC1,i,14.0,12.0%,1.7,1.05,13.0
O=C(O)C1=C(C(=O)Nc2ccc(F)c(Cl)c2)CCCC1,i,0.0,8.0%,1.05,1.01,25.0*
CCCCn1c(=NC(=O)c2cccnc2)c(C(=O)OCC)cc2c(=O)n3ccccc3nc21,.,9.0,10.0%,2.28*,1.02,11.0
c1cncc(C(c2nnnn2C2CCCC2)N2CCCC2)c1 (centres undefined),i,0.0,8.0%,1.09,1.02,25.0*
CCc1ccc(NC(=O)CSc2nnc(Cn3c(=O)sc4ccccc43)n2C)cc1,i,2.0,2.0%,1.07,1.06,4.0
N#Cc1c(N2CCN(C(=O)c3ccco3)CC2)nc(-c2ccccc2)c2c1CCCC2,.,1.0,3.0%,2.18*,1.07,5.0
CC1=C(C(=O)N2CCCCC2)C(c2cccs2)C2=C(CCCC2=O)N1 (centres undefined),.,0.0,3.0%,2.06*,1.08,9.0
CC1(C)Cc2c(c(-c3ccccc3)nc3[nH][nH]c(=O)c23)CO1,i,5.0,4.0%,1.01,1.04,5.0
CC(C)C(C(=O)Nc1ccc(N2CCOCC2)cc1)N1C(=O)c2ccccc2C1=O (centres undefined),i,0.0,0.0%,1.09,1.04,0.0
COc1cc(-n2c3nc4ccccc4nc3c3c(=O)n(Cc4ccco4)cnc32)cc(OC)c1OC,i,0.0,0.0%,1.09,1.02,0.0
CCOc1ccc(C(=O)O)cc1OC,+,1.0,17.0%,0.62,1,10.0
O=C(Cc1cc(=O)oc2cc(O)ccc12)NCC1CCC(C(=O)O)CC1 (centres undefined),.,8.0,4.0%,3.9*,1.1,0.0
Cc1cc(NC(=O)c2cc(-c3cccnc3)nc3c(C)c(C)ccc23)no1,i,3.0,3.0%,2.89*,1.06,5.0
O=C(CC1C(=O)NCCN1C(=O)c1ccc(F)cc1)OCc1ccccc1 (centres undefined),i,6.0,4.0%,1.03,1.01,5.0
O=C(Nc1ccc(Cl)cc1C(=O)Nc1ccc(Br)cn1)c1ccco1,i,5.0,3.0%,2.27*,1.11,4.0
COc1cc2c(cc1OC)-c1cc(NC3CC3)nc(=O)n1CC2,i,10.0,8.0%,1.72,1.14,10.0
COc1ccc(CCn2c(-c3ccco3)nc3nc4ccccc4nc32)cc1,i,0.0,3.0%,1.35,1.02,9.0
CCOC(=O)COc1ccc2c(c1)C(=O)CC(C)(c1cccnc1)O2 (centres undefined),.,0.0,7.0%,4.79*,1.05,14.0
COC(=O)c1cn(NC(=O)c2ccc3c(c2)OCO3)c(=O)c2ccccc12,i,12.0,4.0%,1.11,1.05,0.0
COc1cc2[nH]c(=O)n3nc(-c4ccccc4)nc3c2cc1OC,.,13.0,16.0%,2.1*,1.07,19.0
